# Hit rate of the full screen: of about 48,000 compounds, about 13,000 (27%) showed an effect of 50% or more. The list shows a part of the results.
# Tested on: Wolbachia pipientis
# Test: Anti-Wolbachia Cell-Based Screen
# Assay type: functional
# Design: scale not given: in the data most compounds retested in dose-response had high values
# Conditions: 5 µM
row,Structure (SMILES),Percent Effect [%]
1,Cc1ncc(CNCC(C)O)c2cc(C(=O)c3ccc(Br)cc3)oc12.Cl (stereo not drawn),102.9
2,COc1cc(N2CC3(CCN(S(C)(=O)=O)C3)C2)ncn1.O=C(O)C(F)(F)F,-16.93
3,CCCC(=O)N1CCC(c2cc[nH]n2)C1 (stereo not drawn),112.5
4,CC1(NC(=O)Cc2csc(C(C)(C)C)n2)CCS(=O)(=O)C1 (stereo not drawn),-4.538
5,CCc1nnc(CN2CCCC(c3cc(C(N)=O)[nH]n3)C2)o1 (stereo not drawn),123.6
6,CN1CCC(N(Cc2ccccc2F)C(=O)NCc2ccncc2)CC1,10.43
7,Clc1cc(N2CCN(C3CCOCC3)CC2)nc2[nH]ccc12,109.8
8,COc1ccc(CNC(=O)c2ccc(Br)cn2)cc1,-6.814
9,CN(Cc1cccs1)C(=O)CN1CCCCC1Cn1cncn1 (stereo not drawn),-8.193
10,CCNc1cc2c(nn1)CCN(C(=O)C1Cc3ccccc3O1)C2 (stereo not drawn),-6.016
11,CS(=O)(=O)N1CCCn2nc(CNc3cc(C#N)ccn3)cc2C1,9.255
12,Cc1sc(-c2ccco2)nc1C(=O)N(CC1CCOC1)C1CC1 (stereo not drawn),13.16
13,Cc1nc(C2CCCN(C(=O)CO)C2)cc(N2CCOCC2)n1 (stereo not drawn),-8.444
14,Cn1cc(CN2CCCC3(COCCN(Cc4c[nH]nn4)C3)C2)cn1.O=C(O)C(F)(F)F.O=C(O)C(F)(F)F (stereo not drawn),-3.726
15,CCC1(CC)C(=O)NC(=O)N=C1Nc1ccc(C)cc1,121.1
16,O=C(CC1CC1)NCc1cn2c(n1)CN(Cc1cccc(F)c1)CC2.O=C(O)C(F)(F)F,2.246
17,Cc1nc(CN2CCCC(CCc3ccccc3F)C2)c[nH]1 (stereo not drawn),15.72
18,O[C@H]1COCCN(Cc2cccc(C(F)(F)F)c2)C1,1.348
19,O=C1CC(c2ccccc2)c2c(n3ccsc3nc2=O)N1 (stereo not drawn),12.02
20,CCOCCN1CCC(c2cnccn2)CC1,103.5
21,CCCC(C)(C)NC(=O)c1ccc(CC2CC(=O)NC2=O)cc1 (stereo not drawn),-6.168
22,O=C(c1ccsc1)N1C[C@@H]2C[C@@H](c3nnc(C4CC4)o3)O[C@@H]2C1,1.173
23,CCN1CCN(CC(O)c2ccc(F)cc2)CC1 (stereo not drawn),5.506

row,Structure (SMILES),Percent Effect [%]
1,Cc1cc(F)c2c(c1)CCCN2Cc1nc2c(cnn2C)c(=O)[nH]1,-12.02
2,CN(C)CCN1C(=O)CC[C@@H]2[C@H]1CCN2C(=O)c1ccc(C#N)cc1.O=C(O)C(F)(F)F,-26.6
3,O=C(NCc1ccc2c(c1)OCO2)N1CCCC2(C1)OCCO2,2.082
4,CC(NCCCc1cnn(C)c1)c1ccc(Br)s1 (stereo not drawn),0.1879
5,CCc1nc(CN2CCCN(C(=O)c3cnc[nH]3)CC2)cs1,-9.99
6,O=C(C1CCN(Cc2nc(-c3ccco3)no2)CC1)N1CCCC1,109.9
7,CC(C)C(=O)NS(=O)(=O)CCc1ccccc1,-1.365
8,CC(Nc1ccc(Oc2cccc(C#N)c2)cc1)C(=O)NC1CC1 (stereo not drawn),1.244
9,Cc1nc(-c2nc(C(=O)N3CCOCC3)c3ccccn23)cn1C(C)C,-8.689
10,CC1=N[C@@]2(CC[C@@H]3CN(CC(C)C)C[C@@H]32)C(=O)N1CC(C)C.O=C(O)C(F)(F)F,10.27
11,CC1(C)CN(CC(F)(F)F)CCN1CC(=O)N1CCCCC1,-2.434
12,Cc1ccc(-c2ccnc(N3CCC4(CC3)CNC(=O)C4)n2)c(C)n1,-12.24
13,O=C(Cn1ccc2ncccc2c1=O)N1CCSCC1,-22.33
14,CCCc1cc(C(=O)N(C)Cc2ccc(OC)c3ncccc23)n(C)n1,-87.89
15,Cn1ccnc1C(=O)N1CCC2(CCCN2CC2CC2)CC1.O=C(O)C(F)(F)F,5.734
16,Cc1csc(C(=O)NCCN2CCC(c3cccs3)CC2)c1,131.4
17,CC(C)(C)n1ncc2c(=O)[nH]c(N3CC(O)C3)nc21,23.02
18,O=C(NCc1ccncc1)C1CN(c2nc3ccccc3s2)CCN1 (stereo not drawn),6.015
19,O=C1CN(c2ccc(CNc3cncc(-n4cccn4)n3)cc2)CCN1,17.5
20,CCn1ncnc1C(C)NC(=O)Cc1cc2c(cc1Cl)OCCO2 (stereo not drawn),1.538
21,CN(Cc1ccncc1)C(=O)Nc1cnn(CC(N)=O)c1,-7.922
22,CCC(CNC(=O)c1ccco1)N1CCc2ccccc2C1 (stereo not drawn),8.519
23,Oc1cccc(CNC2CCN(CCc3ccncc3)CC2)c1,-20.44

row,Structure (SMILES),Percent Effect [%]
1,Cc1nccn1CC1CCCN1S(=O)(=O)Cc1ccccc1F (stereo not drawn),-7.214
2,CCCC(=O)N1CCC(O)(Cn2c(CC)nc3ccccc3c2=O)CC1.Cl,-3.591
3,Cc1c(C(=O)N2CCN(C)[C@@H]3CS(=O)(=O)C[C@@H]32)[nH]c2ccc(F)cc12,22.59
4,CCC(=O)N1CCC2(CC1)COc1ccccc1S(=O)(=O)N(C)C2,3.45
5,CCOCC1CN(S(=O)(=O)C2CC2)Cc2cnn(C)c21 (stereo not drawn),-2.389
6,Cc1noc(C)c1Cn1cc(I)cc(C)c1=O,13.31
7,Cc1ccc(CN(c2cc(C)nc3nc(C(F)(F)F)nn23)C2CC2)cc1,24.27
8,CN1CCCN(CCCNC2CCc3cc4c(cc32)OCCO4)CC1 (stereo not drawn),-2.164
9,O=C(O)C(F)(F)F.O=C1NCC[C@]12CN(Cc1nccs1)C[C@H]2c1ccccc1,-4.824
10,OC[C@H]1CN(Cc2c(Cl)cncc2Cl)C[C@H]1CN1CCOCC1,11.24
11,CCN(CC)CC1CN(Cc2ccco2)Cc2nccn2C1 (stereo not drawn),84.77
12,Cc1cccc(CN2CCc3onc(CO)c3C2)n1.O=C(O)C(F)(F)F,107.8
13,Cc1cccc(C(=O)N2C[C@@H]3CCN(C(C)C)C[C@@H]3C2)c1.O=C(O)C(F)(F)F,-3.353
14,COCC1CC2(CCN(C(=O)c3ccc(F)cc3C)CC2)CO1 (stereo not drawn),14.78
15,O=C(NCCCc1cccs1)N1CCCCC1CCO (stereo not drawn),-11.71
16,Nc1cc(-c2ccc(C(=O)O)cc2O)c2cc[nH]c2n1,1.335
17,O=c1[nH]nc2c(S(=O)(=O)N3CCOCC3)cccn12,153.4
18,O=C(Nc1ccc(-c2ccccc2)cn1)C1CCCN1C(=O)C1CC1 (stereo not drawn),-4.535
19,O=C(c1ccc(Cl)cc1)N1CCC(N2CCNC2=O)CC1,109.7
20,O=C(CCNc1ccc(Cl)cn1)NCc1ccncc1,-15.58
21,CCN(C)Cc1cccc(CNC(=O)CSCc2ccccn2)c1,99.73
22,CC(C)CC(=O)N1CCCn2cnc(CNS(C)(=O)=O)c2C1,117
23,Cc1ccc(C(=O)N2CCSCC2)cc1NC(C)C,-20.08

row,Structure (SMILES),Percent Effect [%]
1,CN(C)S(=O)(=O)N1CCC(c2cccc(Cc3ccccc3Cl)n2)CC1,111.4
2,Cc1cc(C(=O)N2C[C@H]3CC[C@@H]2CN(C)C3)ccc1Cl,-9.049
3,O=c1[nH][nH]cc1-c1ccnc(NCCc2ccc(F)cc2)n1,99.64
4,CSC(C)C(=O)NS(=O)(=O)CCc1ccccc1 (stereo not drawn),-7.68
5,O=C(Cc1ccc2c(c1)OCC2)Nc1nc(C(F)(F)F)n[nH]1,131.9
6,CC(c1cccnc1)N1CCN(CCCC#N)CC1 (stereo not drawn),-7.077
7,Cc1cccc(-c2cccc(CC3(C(=O)O)CCOCC3)c2)c1,103
8,CN(CCc1ccccn1)C(=O)c1cccs1.Cl,100.7
9,Cc1ccccc1C(=O)N1Cc2c(Cn3ccnc3)nn(C)c2C1.O=C(O)C(F)(F)F,-9.207
10,Cc1ccc(Cl)cc1C(=O)N1CCC2(CC1)c1ccccc1[C@@H](N)[C@@H]2O,-15.25
11,O=c1[nH]nc2c(S(=O)(=O)N3CCCCCC3)cccn12,159
12,CN(C)CCOCc1cncc2c1CCN(Cc1ccccn1)C2.O=C(O)C(F)(F)F.O=C(O)C(F)(F)F.O=C(O)C(F)(F)F,94.64
13,Cn1nc(C(=O)NC2CC2)cc1NC(=O)C1CC1,-11.77
14,N#Cc1ccc(Nc2nc3c(s2)C(=O)CN(CC2CC2)C3)cc1,122.3
15,CC(C)c1nc(C2CCCN(C(=O)c3ccc4nccn4c3)C2)no1 (stereo not drawn),-6.875
16,C[C@@H]1CN(C(=O)Cn2ccc3ncccc3c2=O)C[C@H](C)O1,-28.32
17,CCC(=O)N1CC[C@H]2[C@H](C[C@@H](CN3CCCC3)N2c2nccs2)C1.O=C(O)C(F)(F)F.O=C(O)C(F)(F)F,104
18,Cc1nc(N2CCOCC2)nc2c1CCN(Cc1nccn1C)CC2.O=C(O)C(F)(F)F,110.5
19,CN(C)C(=O)Cc1ccc(-c2cccc3c2CCNC3)cc1,105
20,Cc1cnn(CCNCc2nnc(-c3occc3C)o2)c1,122.9
21,c1ccc(-n2cc(CN3CCCC(Cn4cncn4)C3)nn2)cc1 (stereo not drawn),6.927
22,CC(C)Cn1cncc1CNC(=O)c1cccc(CC2CCNCC2)c1,4.276
23,CN1CCCC1CCn1ccnc1-c1ccc2ccccc2n1 (stereo not drawn),-11.7

row,Structure (SMILES),Percent Effect [%]
1,Cn1c(Cl)cnc1CN1CCCC1c1ccc2c(c1)OCCO2 (stereo not drawn),-20.61
2,O=C(NCCNc1ccc(Br)cn1)c1ccc(O)cc1,-11.29
3,CC(C)c1ncc2c(n1)CN(Cc1ccc3c(c1)OCCO3)CC2,-34.65
4,Cc1nc(C2CCCN(C(=O)CN3CCCNC3=O)C2)sc1C (stereo not drawn),6.53
5,COc1cccc(OCC2CCCN(C(=O)Cc3cccc(O)c3)C2)c1 (stereo not drawn),-41.73
6,CC(NC(=O)NCCCc1n[nH]c(N)c1C#N)c1cccs1 (stereo not drawn),-7.784
7,O=C(NC[C@H]1COCc2nc3cc(F)ccc3n21)c1cccnc1,-2.363
8,Cc1ncsc1C(=O)N(C)Cc1ccncc1,-15.3
9,CCN(Cc1cccc(C(N)=O)c1)c1ccccc1,7.168
10,CSCCCn1ccnc1-c1cccc(C#N)c1,-12.84
11,CCN(Cc1ccncc1)c1nc(C)nc2oc(C)nc12,-65.89
12,Cc1cccc(CN2CC3(CCN(S(=O)(=O)C4CC4)CC3)OCC2=O)n1.O=C(O)C(F)(F)F,102.5
13,COCCN(C)C[C@@H]1CN(C(=O)c2cccc(Cl)c2)C[C@@H]1CO,153.3
14,Cc1cc(CNC(=O)NCC(O)c2cccc(F)c2)no1 (stereo not drawn),-1.718
15,CC(=O)N1CCCN(C(=O)NCc2cc[nH]n2)CC1,-2.345
16,COCc1cc(CC2(NCc3ccccc3Cl)COC2)no1,-15.27
17,O=C(NCC1CCCO1)c1cc(COc2ccccc2F)[nH]n1 (stereo not drawn),-5.725
18,Cc1cc(-c2ccncc2)ccc1OCC(N)=O,-1.496
19,CCN(CC)S(=O)(=O)N1CCC(c2c(C(N)=O)sc3ccccc23)C1 (stereo not drawn),158.5
20,CC(C)(C)C(=O)N1CC[C@H]2NC(=O)N(c3ccc(F)cc3)C(=O)[C@H]21,-4.362
21,Cn1cccc1C(=O)N1CCC2(CCCN2c2ncccn2)CC1.O=C(O)C(F)(F)F,1.069
